Rows were chosen to be rich in hits. Some 3.5% of all compounds tested hit in one or more screens of this group.
ERa SRC1 inh: ER-alpha (human) coactivator binding inhibition; inhibition, % at 25.6 µM; 1.7% of 86,000 active; AID 629; P03372; TR-FRET ER-alpha LBD / SRC-1 peptide, estradiol-bound; in the data active = inhibition above about 50%;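 also: 0% = receptor plus peptide control and 100% = peptide only without receptor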
ERb coact inh: ER-beta (human) coactivator binding inhibition; TR-FRET ER-beta LBD / SRC1-Cy5 peptide binding; receptor agonist-loaded with 1 µM estradiol; inhibition, % at 25.6 µM; Q92731; 1.3% of 86,000 active;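 active = compounds whose percent inhibition of the receptor-coactivator binding signal exceeds about 50% in the single-dose screen, limit read from the data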;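 also: 0% = receptor plus peptide wells without compound and 100% = peptide-only wells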
Target sequence (Q92731 whole entry, looked up, the tested form may be a part): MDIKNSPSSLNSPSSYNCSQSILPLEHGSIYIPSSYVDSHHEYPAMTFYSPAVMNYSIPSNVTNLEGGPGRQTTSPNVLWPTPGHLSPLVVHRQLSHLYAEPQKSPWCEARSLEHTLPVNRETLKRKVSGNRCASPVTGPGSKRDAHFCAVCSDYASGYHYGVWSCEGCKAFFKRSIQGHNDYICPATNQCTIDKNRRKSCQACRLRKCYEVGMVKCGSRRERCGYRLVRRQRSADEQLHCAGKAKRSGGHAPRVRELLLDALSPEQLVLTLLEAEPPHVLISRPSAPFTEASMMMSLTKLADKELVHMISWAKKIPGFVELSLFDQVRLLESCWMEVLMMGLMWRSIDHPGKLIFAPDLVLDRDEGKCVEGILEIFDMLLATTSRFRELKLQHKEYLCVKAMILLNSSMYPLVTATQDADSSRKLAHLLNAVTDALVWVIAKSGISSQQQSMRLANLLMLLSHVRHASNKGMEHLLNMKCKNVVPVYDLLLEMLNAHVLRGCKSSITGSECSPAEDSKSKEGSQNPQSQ
ERa SRC1 pot: enhances coactivator binding to human estrogen receptor alpha | P03372 | 1.3% of 86,000 active | TR-FRET ERalpha-LBD/SRC-Cy5 coactivator binding, 2 h; 100 = basal binding, no effect | coactivator binding (% of control), % at 25.6 µM; in the data active = activity above about 200%;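 also: binding measured in presence of low estradiol as agonist stimulus; 0% = peptide alone without receptor and 100% = receptor with peptide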
Smad3 inh: Smad3 (human) transcription factor binding inhibition | P84022 | TR-FRET Smad3/Dy647-FoxH1 peptide binding, europium anti-His | inhibition, % at 25 µM | 0.29% of 88,000 active;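 active = compounds that reduce the energy-transfer binding signal between the protein and its labelled peptide by more than half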;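 also: 0% = Smad3 plus labelled peptide maximal FRET and 100% = peptide-only background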
MT1-MMP txn act: MT1-MMP promoter transcription activation; HT1080 MT1-MMP promoter luciferase reporter, luminescence, overnight; stronger effect = higher value; 0.16% of 86,000 active; activation factor at 10 µM; AID 750;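 active = activation factor of at least 2 for MT1-MMP transcription at 10 µM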
MMP-13 inhibitor: MMP13 (human) collagenase inhibition; inhibition, % at 4 µM; 0.07% of 65,000 active; MMP-13 fTHP FRET cleavage, Mca fluorescence; P45452;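 active = inhibition above the mean of compound-free control plate wells plus 3 SD, cut at about 14% in these data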;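 also: 0% = DMSO wells and 100% = wells with reference MMP-13 inhibitor after basal subtraction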
* hit, by the source's call; [ ] = remark or other dose.

Results for Cc1cc(NC(=O)CSc2nc3sc4c(c3c(=O)n2C)CCCC4)no1 ?
ERa SRC1 inh: 65*[fluorescence artefact?]; ERb coact inh: 48; ERa SRC1 pot: 82; Smad3 inh: -2; MT1-MMP txn act: 1.1; MMP-13 inhibitor: 0

What do the screens show for `O=C(c1ccco1)N1CCN(C(=O)c2cc(-c3ccccn3)nc3ccc(Cl)cc23)CC1`?
ERa SRC1 inh: 64*[fluorescence artefact?]; ERb coact inh: 54*[fluorescence artefact?]; ERa SRC1 pot: 44; Smad3 inh: 0; MT1-MMP txn act: 1.4; MMP-13 inhibitor: -4

What do the screens show for `Nc1ccc2oc(-c3ccc4nc[nH]c4c3)nc2c1`?
ERa SRC1 inh: 77*[fluorescence artefact?]; ERb coact inh: 30; ERa SRC1 pot: 33; Smad3 inh: 15

How did Cc1cc(C(=O)Nc2cc(C)n(Cc3ccc(Cl)cc3)n2)no1 do in these assays?
ERa SRC1 inh: 0; ERb coact inh: 5; ERa SRC1 pot: 105; Smad3 inh: 1; MT1-MMP txn act: 1.2; MMP-13 inhibitor: -1

What do the screens show for `CCCc1cc(=O)oc2cc(C)cc(OC(=O)c3ccco3)c12`?
ERa SRC1 inh: 3; ERb coact inh: -3; ERa SRC1 pot: 198; Smad3 inh: 8; MT1-MMP txn act: 1.2; MMP-13 inhibitor: -2

What do the screens show for `COc1ccc(N(CC(=O)NCc2ccco2)S(C)(=O)=O)cc1OC`?
ERa SRC1 inh: -5; ERb coact inh: 0; ERa SRC1 pot: 107; Smad3 inh: -11; MT1-MMP txn act: 1.2

What do the screens show for `CC(C)CCNC(=O)COc1ccc2c3c(c(=O)oc2c1)CCC3`?
ERa SRC1 inh: 48; ERb coact inh: 29; ERa SRC1 pot: 352*; Smad3 inh: 16; MT1-MMP txn act: 0.8; MMP-13 inhibitor: -43

How did CCOC(=O)C(CCC(=O)O)(CCC(C)C)c1csc(N)n1 (centres undefined) do in these assays?
ERa SRC1 inh: -10; ERb coact inh: -15; ERa SRC1 pot: active[fluorescence artefact?]; Smad3 inh: -5; MT1-MMP txn act: 1

What do the screens show for `COc1ccccc1Cn1c(=O)c2ccccc2n2c(Sc3ncnc4sccc34)nnc12`?
ERa SRC1 inh: 0; ERb coact inh: 24; ERa SRC1 pot: 259*[fluorescence artefact?]; Smad3 inh: 4; MT1-MMP txn act: 0.7; MMP-13 inhibitor: 0

How did Cc1oc(C)c2c(=O)ccc3c(c12)OC(N)=C(C#N)C3c1ccccc1 (centres undefined) do in these assays?
ERa SRC1 inh: -18; ERb coact inh: 22; ERa SRC1 pot: 91; Smad3 inh: 6; MT1-MMP txn act: 1.1; MMP-13 inhibitor: -5

How did Cc1ccc(-c2nnc(SCC(=O)Nc3ccccc3F)o2)cc1 do in these assays?
ERa SRC1 inh: -3; ERb coact inh: -5; ERa SRC1 pot: 132; Smad3 inh: -1; MMP-13 inhibitor: -4

What do the screens show for `COc1cc(-c2c(C#N)c(N)nc3c2c(C)nn3-c2ccc(C)c(C)c2)cc(OC)c1OC`?
ERa SRC1 inh: 33; ERb coact inh: 54*[fluorescence artefact?]; ERa SRC1 pot: 459*[fluorescence artefact?]; Smad3 inh: -3; MT1-MMP txn act: 1.1; MMP-13 inhibitor: -54

Results for Cc1ccc(-c2cc3c(nn2)-c2ccccc2C3=O)cc1 ?
ERa SRC1 inh: 63*[fluorescence artefact?]; ERb coact inh: 37; ERa SRC1 pot: 60; Smad3 inh: 26; MMP-13 inhibitor: 5

How did COC(=O)[C@H]1CCCN1C(=O)Nc1cccc(Oc2c(F)c(F)c(F)c(F)c2F)c1 do in these assays?
ERa SRC1 inh: -9; ERb coact inh: -1; ERa SRC1 pot: 106; Smad3 inh: -7; MT1-MMP txn act: 1.1; MMP-13 inhibitor: -4

What do the screens show for `O=C(Cn1nnc(-c2ccccc2)n1)NCc1ccco1`?
ERa SRC1 inh: 5; ERb coact inh: 1; ERa SRC1 pot: 87; Smad3 inh: 1; MT1-MMP txn act: 1

What do the screens show for `CCCCCn1c2nc3ccccc3nc2c2c(=O)n(CC3CCCO3)c(C)nc21` (centres undefined)?
ERa SRC1 inh: 12; ERb coact inh: 12; ERa SRC1 pot: 134; Smad3 inh: 4; MT1-MMP txn act: 1; MMP-13 inhibitor: 0

From PubChem
